From PubChem BioAssay (Tox21)
Records with an inconclusive call do not appear. The source made the active and inactive calls. The call rests on the fitted dose curve; in most records, active means well fitted curve in the direction sought with a large enough effect in the repeat runs; inconclusive means weak or mixed curves; inactive means no such curve, though single readings can be large; an effect the other way counts as inactive or inconclusive.

Assays:
[1] = qHTS RealTime-Glo MT Cell Viability Assay in HepG2 cells - 40 hour (AID 1224870); further: nearly all actives have a fitted effect of over 50% in size
How it was run: (§1)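 HepG2 cells mixed with RealTime-Glo MT reagents (NanoLuc plus cell-permeant prosubstrate) were seeded at 600 cells/well, incubated 5 h at 37 C/5% CO2, then pinned with compounds in DMSO; nonlytic luminescence tracked viability during 40 h treatment.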

[2] = A CellTox Green Cytotoxicity Assay to monitor cytotoxicity in HEK293 cells - 40 hour (AID 1224871); further: nearly all actives have a fitted effect of over 45% in size
How it was run: (§2)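 Fluorescence intensity, read at 0, 8, 16, 24, 32 and 40 h of compound treatment, reflected dye binding to DNA of dead HEK293 cells; compounds (23 nL, DMSO) were added 5 h after plating cells with reagent.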

[3] = qHTS RealTime-Glo MT Cell Viability Assay in HEK293 cells - 16 hour (AID 1224872); further: top concentration of the series differs between compounds; nearly all actives have a fitted effect of over 50% in size
How it was run: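 Nonlytic real-time viability readout: viable cells convert prosubstrate to NanoLuc substrate, giving luminescence proportional to live cell number. HEK293, 600 cells/well, compound added after 5 h, continuous culture at 37 C.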

[4] = qHTS RealTime-Glo MT Cell Viability Assay in HepG2 cells - 8 hour (AID 1224873); further: nearly all actives have a fitted effect of over 55% in size
How it was run: as §1

[5] = qHTS RealTime-Glo MT Cell Viability Assay in HEK293 cells - 40 hour (AID 1224874); conditions: RealTime-Glo luminescence; max response: stronger effect = lower value; further: nearly all actives have a fitted effect of over 50% in size
How it was run: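 Viable HEK293 cells reduce a cell-permeant prosubstrate; the product diffuses out and is consumed by NanoLuc in the medium to give light. Compounds went in after a 5 h incubation and plates were read over the treatment course.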

[6] = A CellTox Green Cytotoxicity Assay to monitor cytotoxicity in HEK293 cells - 24 hour (AID 1224875); further: series mostly up to about 77 µM; nearly all actives have a fitted effect of over 45% in size
How it was run: as §2

[7] = A CellTox Green Cytotoxicity Assay to monitor cytotoxicity in HepG2 cells - 16 hour (AID 1224876); further: nearly all actives have a fitted effect of over 45% in size
How it was run: (§3)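 Using 1536-well format, dye-containing HepG2 suspension was seeded, allowed 5 h at 37 C/5% CO2, dosed by pintool with compounds, positive and negative controls, and imaged for fluorescence across 40 h.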

[8] = qHTS RealTime-Glo MT Cell Viability Assay in HepG2 cells - 32 hour (AID 1224877); further: nearly all actives have a fitted effect of over 55% in size
How it was run: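 Luminescence read-out: viable HepG2 cells reduce a prosubstrate to a NanoLuc substrate, giving a signal proportional to live cell number. Reads taken at 0, 8, 16, 24, 32 and 40 h of compound exposure at 37 C.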

[9] = A CellTox Green Cytotoxicity Assay to monitor cytotoxicity in HepG2 cells - 24 hour (AID 1224878); further: nearly all actives have a fitted effect of over 45% in size
How it was run: as §3

[10] = A CellTox Green Cytotoxicity Assay to monitor cytotoxicity in HepG2 cells - 40 hour (AID 1224879); further: nearly all actives have a fitted effect of over 40% in size
How it was run: as §3
On the % scale 0 is the no-effect control and ±100 the full control effect.

CN1CCN(CC(=O)N2c3ccccc3C(=O)Nc3cccnc32)CC1
inactive: activity change, negative = cytotoxic [1] 3.53% [at 6.97 µM] | cytotoxicity increase [2] -2.67% [at 6.97 µM] | activity change, negative = cytotoxicity [3] 13.3% [at 6.97 µM] | viability change, negative = cytotoxic [4] 0.562% [at 6.97 µM] | max response [5] 6.66% | activity change [6] -2.09% [at 6.97 µM] | cytotoxicity increase [7] -11.9% [at 6.97 µM] | activity change, negative = cytotoxic [8] 1.53% [at 6.97 µM] | cytotoxicity [9] -12.6% [at 6.97 µM] | cytotoxicity increase [10] -15.8% [at 6.97 µM]

CCCCCCOC(=O)CC
inactive: outcome [1] | Potency [2] | Potency [3] | outcome [4] | max response [5] 2.45% | outcome [6] | outcome [7] | outcome [8] | outcome [9] | Potency [10]

CN1C(C)(C)CCCC1(C)C
inactive: outcome [1] | Potency [2] | Potency [3] | outcome [4] | max response [5] -1.11% | outcome [6] | outcome [7] | outcome [8] | outcome [9] | Potency [10]

O=C1CCCC(=O)O1
inactive: outcome [1] | Potency [2] | Potency [3] | outcome [4] | max response [5] 15.9% | outcome [6] | outcome [7] | outcome [8] | outcome [9] | Potency [10]

CCn1ccc(NS(=O)(=O)c2ccc(N)cc2)nc1=O
inactive: outcome [1] | Potency [2] | Potency [3] | outcome [4] | max response [5] 5.4% | outcome [6] | outcome [7] | outcome [8] | outcome [9] | Potency [10]

O=C1c2ccccc2C(=O)C1c1ccccc1
inactive: outcome [1] | Potency [2] | Potency [3] | outcome [4] | max response [5] 3.3% | outcome [6] | outcome [7] | outcome [8] | outcome [9] | Potency [10]

Cc1ccsc1/C=C/C1=NCCCN1C
inactive: outcome [1] | Potency [2] | Potency [3] | outcome [4] | max response [5] 2.37% | outcome [6] | outcome [7] | outcome [8] | outcome [9] | Potency [10]

C[C@@H]1O[C@@H](O[C@@H]2[C@@H](O)[C@H](OCCc3ccc(O)c(O)c3)O[C@H](CO[C@@H]3O[C@H](CO)[C@@H](O)[C@H](O)[C@H]3O)[C@H]2OC(=O)/C=C/c2ccc(O)c(O)c2)[C@H](O)[C@H](O)[C@H]1O
inactive: outcome [1] | Potency [2] | Potency [3] | outcome [4] | max response [5] -18.6% | outcome [6] | outcome [7] | outcome [8] | outcome [9]

COCCc1ccc(OCC2CO2)cc1 (centres undefined)
inactive: outcome [1] | Potency [2] | Potency [3] | outcome [4] | max response [5] 13.1% | outcome [6] | outcome [7] | outcome [8] | outcome [9] | Potency [10]

Nc1ccc([N+](=O)[O-])c(N)c1
inactive: outcome [1] | Potency [2] | Potency [3] | outcome [4] | max response [5] -10.3% | outcome [6] | outcome [7] | outcome [8] | outcome [9] | Potency [10]

CCCN1C[C@H](CSC)C[C@@H]2c3cccc4[nH]cc(c34)C[C@H]21
inactive: outcome [1] | Potency [2] | Potency [3] | outcome [4] | max response [5] -0.0801% | outcome [6] | outcome [7] | outcome [8] | outcome [9] | Potency [10]

CCC(C=O)CC
inactive: outcome [1] | Potency [2] | Potency [3] | outcome [4] | max response [5] -5.72% | outcome [6] | outcome [7] | outcome [8] | outcome [9] | Potency [10]

Nc1ccc(S(=O)(=O)Nc2ccc(Cl)nn2)cc1
inactive: outcome [1] | Potency [2] | Potency [3] | outcome [4] | max response [5] -0.389% | outcome [6] | outcome [7] | outcome [8] | outcome [9] | Potency [10]

C[C@H](CCC(=O)O)[C@H]1CC[C@H]2[C@@H]3C(=O)C[C@@H]4CC(=O)CC[C@]4(C)[C@H]3CC(=O)[C@]12C
inactive: outcome [1] | Potency [2] | Potency [3] | outcome [4] | max response [5] 4.35% | outcome [6] | outcome [7] | outcome [8] | outcome [9] | Potency [10]

COc1ccc(OC)c(Cl)c1
inactive: outcome [1] | Potency [2] | Potency [3] | outcome [4] | max response [5] 5.92% | outcome [6] | outcome [7] | outcome [8] | outcome [9] | Potency [10]

CCCCCCCCC1CCC(=O)O1 (centres undefined)
inactive: outcome [1] | Potency [2] | Potency [3] | outcome [4] | max response [5] -1.86% | outcome [6] | outcome [7] | outcome [8] | outcome [9] | Potency [10]

COc1ccc(C2CNC(=O)C2)cc1OC1CCCC1 (centres undefined)
inactive: outcome [1] | Potency [2] | Potency [3] | outcome [4] | max response [5] -17.5% | outcome [6] | outcome [7] | outcome [8] | outcome [9] | Potency [10]

C=COCCOCCOCCOC=C
inactive: outcome [1] | Potency [2] | Potency [3] | outcome [4] | max response [5] 1.1% | outcome [6] | outcome [7] | outcome [8] | outcome [9] | Potency [10]

NCCS
inactive: outcome [1] | Potency [2] | Potency [3] | outcome [4] | max response [5] 7.37% | outcome [6] | outcome [7] | outcome [8] | outcome [9] | Potency [10]

CC[C@H](C)C(=O)O[C@H]1C[C@H](O)C=C2C=C[C@H](C)[C@H](CC[C@@H](O)C[C@@H](O)CC(=O)O)[C@H]21
inactive: outcome [1] | Potency [2] | Potency [3] | outcome [4] | max response [5] 13.5% | outcome [6] | outcome [7] | outcome [8] | outcome [9] | Potency [10]

C=C(C)C(=O)OCCNC(C)(C)C
inactive: outcome [1] | Potency [2] | Potency [3] | outcome [4] | max response [5] 0.848% | outcome [6] | outcome [7] | outcome [8] | outcome [9] | Potency [10]

CCN1CCc2nc(N)oc2CC1
inactive: outcome [1] | Potency [2] | Potency [3] | outcome [4] | max response [5] 0.505% | outcome [6] | outcome [7] | outcome [8] | outcome [9] | Potency [10]
